# Results published in PubChem BioAssay (NCATS).
# Where “and” joins values, the source holds several entries; their conditions need not be identical. Equal entries are not always repeated. Records with an inconclusive call do not appear. A call without a number means that no potency is given here. Calls of active or inactive are those of the source. The call rests on the fitted dose curve; in most records, active means well fitted inhibition curve with a large enough effect; inconclusive means small, poorly fitted or top-dose-only effect; inactive means flat fitted curve, though single readings scatter.
# Legend:
# ECU = test: qHTS profiling for inhibitors of Plasmodium falciparum proliferation (AID 504749); conditions: P. falciparum in erythrocytes, SYBR Green DNA, 72 h; series mostly up to 28.7 µM
# Outline: (§1)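 In a 72 h erythrocytic culture (37 C, humidified, 5% CO2) at 2.5% hematocrit and 0.3% starting parasitemia, compounds were tested; SYBR Green I in detergent lysis buffer stained parasite DNA overnight.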
# FAB9 = test: as above; conditions: P. falciparum in erythrocytes, SYBR Green DNA, 72 h; series mostly up to 28.7 µM
# Outline: as §1
# GB4 = test: as above; conditions: P. falciparum in erythrocytes, SYBR Green DNA, 72 h; series mostly up to 28.7 µM
# Outline: as §1
# HB3 = test: as above; conditions: P. falciparum in erythrocytes, SYBR Green DNA, 72 h; series mostly up to 28.7 µM
# Outline: as §1
# ICS = test: as above; conditions: P. falciparum in erythrocytes, SYBR Green DNA, 72 h; series mostly up to 28.7 µM
# Outline: as §1
# JCK = test: as above; conditions: P. falciparum in erythrocytes, SYBR Green DNA, 72 h; series mostly up to 28.7 µM
# Outline: as §1
# N140 = test: as above; conditions: P. falciparum in erythrocytes, SYBR Green DNA, 72 h; series mostly up to 28.7 µM
# Outline: as §1
# P93_24 = test: as above; conditions: P. falciparum in erythrocytes, SYBR Green DNA, 72 h; series mostly up to 28.7 µM
# Outline: as §1
# P94_40 = test: as above; conditions: P. falciparum in erythrocytes, SYBR Green DNA, 72 h; series mostly up to 28.7 µM
# Outline: as §1
# PAD = test: as above; conditions: P. falciparum in erythrocytes, SYBR Green DNA, 72 h; series mostly up to 28.7 µM
# Outline: as §1
# PC15 = test: as above; conditions: P. falciparum in erythrocytes, SYBR Green DNA, 72 h; series mostly up to 28.7 µM
# Outline: as §1
# PC26 = test: as above; conditions: P. falciparum in erythrocytes, SYBR Green DNA, 72 h; series mostly up to 28.7 µM
# Outline: as §1
# PC49 = test: as above; conditions: P. falciparum in erythrocytes, SYBR Green DNA, 72 h; series mostly up to 28.7 µM
# Outline: as §1
# SC27B = test: as above; conditions: P. falciparum in erythrocytes, SYBR Green DNA, 72 h; series mostly up to 28.7 µM
# Outline: as §1
# TAB109 = test: as above; conditions: P. falciparum in erythrocytes, SYBR Green DNA, 72 h; series mostly up to 28.7 µM
# Outline: as §1
# TAB113 = test: as above; conditions: P. falciparum in erythrocytes, SYBR Green DNA, 72 h; series mostly up to 28.7 µM
# Outline: as §1
# TAB165 = test: as above; conditions: P. falciparum in erythrocytes, SYBR Green DNA, 72 h; series mostly up to 28.7 µM
# Outline: as §1
# W2 = test: as above; conditions: P. falciparum in erythrocytes, SYBR Green DNA, 72 h; series mostly up to 28.7 µM
# Outline: as §1
# CRL-7250 = normal cell line; test: Cytotoxic Profiling of Annotated Libraries Using Quantitative High-Throughput Screening (AID 1296008); conditions: Five cell lines viability, CellTiter-Glo ATP luminescence, 48-72 h; max response: stronger effect = lower value
# Outline: (§2)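 Cytotoxicity was measured as CellTiter-Glo ATP luminescence, read after 10 min at room temperature. Compound treatment of the cells lasted 48 or 72 hr at 37 degrees Celsius in a qHTS format.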
# HEK293 = test: as above; conditions: Five cell lines viability, CellTiter-Glo ATP luminescence, 48-72 h; max response: stronger effect = lower value
# Outline: as §2
# Further: nearly all actives have a fitted effect of over 60% in size.
# Potency means the concentration at half of the fitted maximal effect.
smiles,measurement,setting,value
Oc1c(Br)cc(Br)cc1Br,Potency,ECU,inactive
same,Potency,FAB9,inactive
same,Potency,GB4,inactive
same,Potency,HB3,inactive
same,Potency,ICS,inactive
same,Potency,JCK,inactive
same,Potency,N140,inactive
same,Potency,P93_24,inactive
same,Potency,P94_40,inactive
same,Potency,PAD,inactive
same,Potency,PC15,inactive
same,Potency,PC26,inactive
same,Potency,PC49,inactive
same,Potency,SC27B,inactive
same,Potency,TAB109,inactive
same,Potency,TAB113,inactive
same,Potency,TAB165,inactive
same,Potency,W2,inactive
same,max response,CRL-7250,-10.6% (inactive)
CC[n+]1c(-c2ccccc2)c2cc(N)ccc2c2ccc(N)cc21,Potency,ECU,141 nM (active) and 447 nM (active)
same,Potency,FAB9,79.4 nM (active) and 89.1 nM (active)
same,Potency,GB4,75.7 nM (active) and 169 nM (active)
same,Potency,HB3,126 nM (active) and 316 nM (active)
same,Potency,ICS,44.7 nM (active) and 126 nM (active)
same,Potency,JCK,79.4 nM (active) and 282 nM (active)
same,Potency,N140,141 nM (active) and 316 nM (active)
same,Potency,P93_24,63.1 nM (active) and 158 nM (active)
same,Potency,P94_40,70.8 nM (active) and 355 nM (active)
same,Potency,PAD,199 nM (active) and 316 nM (active)
same,Potency,PC15,251 nM (active) and 891 nM (active)
same,Potency,PC26,1.51 µM (active) and 2.13 µM (active)
same,Potency,PC49,178 nM (active) and 316 nM (active)
same,Potency,SC27B,126 nM (active) and 355 nM (active)
same,Potency,TAB109,70.8 nM (active) and 158 nM (active)
same,Potency,TAB113,100 nM (active) and 316 nM (active)
same,Potency,TAB165,17.8 nM (active) and 224 nM (active)
same,Potency,W2,21.3 nM (active) and 37.9 nM (active)
same,Potency,CRL-7250,6.68 µM (active)
same,Potency,HEK293,0.596 µM (active)
CCC1(CC)C(=O)NC(=O)NC1=O,Potency,ECU,inactive
same,Potency,FAB9,inactive
same,Potency,GB4,inactive
same,Potency,HB3,inactive
same,Potency,ICS,inactive
same,Potency,JCK,inactive
same,Potency,N140,inactive
same,Potency,P93_24,inactive
same,Potency,P94_40,inactive
same,Potency,PAD,inactive
same,Potency,PC15,inactive
same,Potency,PC26,inactive
same,Potency,PC49,inactive
same,Potency,SC27B,inactive
same,Potency,TAB109,inactive
same,Potency,TAB113,inactive
same,Potency,TAB165,inactive
same,max response,CRL-7250,-2.88% (inactive)
CCN(CC)CCOC(=O)C(C)(c1ccccc1)c1ccccc1,Potency,FAB9,inactive
same,Potency,HB3,inactive
same,Potency,JCK,inactive
same,Potency,W2,1.35 µM (active)
same,max response,CRL-7250,-0.0825% (inactive)
NC(=O)CN1CCCC1=O,Potency,ECU,inactive
same,Potency,FAB9,inactive
same,Potency,GB4,inactive
same,Potency,HB3,inactive
same,Potency,ICS,inactive
same,Potency,JCK,inactive
same,Potency,N140,inactive
same,Potency,P93_24,inactive
same,Potency,P94_40,inactive
same,Potency,PAD,inactive
same,Potency,PC15,inactive
same,Potency,PC26,inactive
same,Potency,PC49,inactive
same,Potency,SC27B,inactive
same,Potency,TAB109,inactive
same,Potency,TAB113,inactive
same,Potency,TAB165,inactive
same,Potency,W2,inactive
same,outcome,CRL-7250,inactive
Cc1nnc2n1-c1sc(CCc3ccc(CC(C)C)cc3)cc1C(c1ccccc1Cl)=NC2C (centres undefined),Potency,HEK293,7.5 µM (active)
COc1ccc(CN2CCNCC2)c(OC)c1OC,Potency,ECU,inactive
same,Potency,FAB9,inactive
same,Potency,HB3,inactive
same,Potency,ICS,inactive
same,Potency,JCK,inactive
same,Potency,N140,inactive
same,Potency,P93_24,inactive
same,Potency,P94_40,inactive
same,Potency,PAD,inactive
same,Potency,PC15,inactive
same,Potency,PC49,inactive
same,Potency,SC27B,inactive
same,Potency,TAB109,inactive
same,Potency,TAB113,inactive
same,Potency,TAB165,inactive
same,max response,CRL-7250,0.0195% (inactive)
CC(Cc1ccccc1)NCc1ccccc1Cl (centres undefined),Potency,ECU,inactive
same,Potency,FAB9,inactive
same,Potency,HB3,inactive
same,Potency,JCK,inactive
same,Potency,PC15,inactive
same,Potency,PC49,inactive
same,Potency,SC27B,inactive
same,Potency,W2,5.36 µM (active)
same,max response,CRL-7250,-20.3% (inactive)
COCC(=O)N(c1c(C)cccc1C)C(C)C(=O)OC (centres undefined),Potency,FAB9,inactive
same,Potency,GB4,inactive
same,Potency,HB3,inactive
same,Potency,ICS,inactive
same,Potency,JCK,inactive
same,Potency,PC15,inactive
same,Potency,PC26,inactive
same,Potency,PC49,inactive
same,Potency,SC27B,inactive
same,Potency,TAB113,inactive
same,Potency,W2,inactive
same,max response,CRL-7250,1.66% (inactive)
C[N+]1(CCC(C(N)=O)(c2ccccc2)c2ccccc2)CCCCC1,Potency,ECU,inactive
same,Potency,FAB9,inactive
same,Potency,GB4,inactive
same,Potency,HB3,inactive
same,Potency,ICS,inactive
same,Potency,JCK,inactive
same,Potency,N140,inactive
same,Potency,P93_24,inactive
same,Potency,P94_40,inactive
same,Potency,PAD,inactive
same,Potency,PC15,inactive
same,Potency,PC26,inactive
same,Potency,PC49,inactive
same,Potency,SC27B,inactive
same,Potency,TAB109,inactive
same,Potency,TAB113,inactive
same,Potency,TAB165,inactive
same,Potency,W2,inactive
C[C@]12C=CC(=O)C=C1CC[C@@H]1[C@@H]2CC[C@@]2(C)[C@H]1CC[C@]2(C)O,Potency,ECU,inactive
same,Potency,FAB9,inactive
same,Potency,HB3,inactive
same,Potency,ICS,inactive
same,Potency,JCK,inactive
same,Potency,N140,inactive
same,Potency,P93_24,inactive
same,Potency,P94_40,inactive
same,Potency,PAD,inactive
same,Potency,PC15,inactive
same,Potency,PC49,inactive
same,Potency,SC27B,inactive
same,Potency,TAB109,inactive
same,Potency,TAB113,inactive
same,Potency,TAB165,inactive
same,Potency,W2,inactive
same,max response,CRL-7250,-25.8% (inactive)
CCC(=O)O[C@H]1CC[C@H]2[C@@H]3CCC4=CC(=O)CC[C@]4(C)[C@H]3CC[C@]12C,Potency,ECU,inactive
same,Potency,FAB9,inactive
same,Potency,GB4,inactive
same,Potency,HB3,inactive
same,Potency,ICS,inactive
same,Potency,JCK,inactive
same,Potency,N140,inactive
same,Potency,P93_24,inactive
same,Potency,P94_40,inactive
same,Potency,PAD,inactive
same,Potency,PC15,inactive
same,Potency,PC26,inactive
same,Potency,PC49,inactive
same,Potency,SC27B,inactive
same,Potency,TAB109,inactive
same,Potency,TAB113,inactive
same,Potency,TAB165,inactive
same,Potency,W2,inactive
O=C(NC(=O)c1c(F)cccc1F)Nc1cc(Cl)c(OC(F)(F)C(F)C(F)(F)F)cc1Cl (centres undefined),Potency,FAB9,inactive
same,Potency,GB4,inactive
same,Potency,JCK,inactive
same,Potency,P93_24,8.91 µM (active)
same,Potency,P94_40,12.6 µM (active)
same,Potency,PC15,inactive
same,Potency,PC26,inactive
same,Potency,TAB113,11.2 µM (active)
same,outcome,CRL-7250,inactive
CN1CCc2cc(Cl)c(O)cc2[C@H]2c3ccccc3CC[C@@H]21,Potency,FAB9,inactive
same,Potency,JCK,inactive
same,Potency,PAD,inactive
same,Potency,PC15,inactive
same,Potency,PC49,inactive
same,Potency,TAB113,inactive
same,Potency,W2,4.78 µM (active)
same,max response,CRL-7250,-3.76% (inactive)
